Among the data in PubChem BioAssay are z-score and composite z-score values, retold here.

Calls of active or inactive are those of the source.

Tested on in one test: not listed separately
Nature of the test: CREB reporter modulators under forskolin, primary screen, cell-based, PC12, CRE-LacZ reporter, forskolin-stimulated (AID 1146).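 Also: PC12 cells with 6xCRE LacZ reporter stimulated by forskolin 10 µM; beta-galactosidase reporter signal reflecting CREB driven transcription.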 The note with it: luminescence, 4.5 h, higher = more signal, called active from +8 up or from −8 down.
For `COC(=O)[C@@]1(Cc2ccccc2)[C@H]2c3cc(C(=O)N(C)C)n(Cc4cc(F)c(F)c(F)c4)c3C[C@H]2CN1C(=O)c1ccccc1`, the z-score is -0.214 (inactive). For `O=C1O[C@H](c2ccccc2)[C@H](c2ccccc2)N2[C@H]1[C@@H](C(=O)N1CCCCCCC1)[C@]1(C(=O)Nc3ccc(C#CC4=CCCCC4)cc31)[C@H]2c1ccc(O)cc1`, the z-score is -0.464 (inactive).

Regarding `[N-]=[N+]=NCc1ccccc1C[C@]1(C(N)=O)N=C(c2ccc(OCCCO)cc2)O[C@H]1c1ccccc1N=[N+]=[N-]`, the z-score is 0.248 (inactive). `C=CCOC(=O)[C@H]1[C@@H]2C(=O)O[C@@H](c3ccccc3)[C@@H](c3ccccc3)N2[C@@H](c2ccc(OCCOC(=O)[C@H]3C[C@H]4C(=O)N[C@@H](CCCC[N+](C)(C)C)C(=O)N4[C@H]3c3ccc(O)cc3)cc2)[C@]12C(=O)Nc1ccccc12`: the z-score is -1.06 (inactive). Regarding `CC(C)NC(=O)[C@@]1(c2ccc([N+](=O)[O-])cc2)CC(=O)N(C(C)C)[C@@H]1c1ccc(CO)cc1`, the z-score was -0.205 (inactive). With `COc1ccc([Si](C)(C)[C@@H]2[C@@H](CCn3cc([C@H](O)c4ccccc4)nn3)O[C@]3(C(=O)N(C)c4ccccc43)[C@H]2C)cc1`, the z-score is -1.26 (inactive). With `COCCOC(=O)N1C(=O)[C@@]2(c3cc(C#CC4=CCCCC4)ccc31)[C@H](C(=O)N1CCN(c3ncccn3)CC1)[C@H]1C(=O)O[C@H](c3ccccc3)[C@H](c3ccccc3)N1[C@@H]2c1ccc(OCCO)cc1`, the z-score is -0.0728 (inactive). In the case of `C=CCOC(=O)[C@@H]1[C@H]2C(=O)O[C@H](c3ccccc3)[C@H](c3ccccc3)N2[C@H](c2ccc(OCCOC(=O)[C@H]3C[C@H]4C(=O)N[C@@H](CC(C)C)C(=O)N4[C@H]3c3cccc(OCCO)c3)cc2)[C@@]12C(=O)Nc1ccc(I)cc12`, the z-score was -0.0639 (inactive). For the compound `CC(C)N1C(=O)c2ccccc2[C@](C)(C(=O)NCCCN(C)C)[C@@H]1c1ccc(CO)cc1`, the z-score was -0.297 (inactive).

Turning to `CC(=O)NCCCC[C@@H]1NC(=O)[C@@H]2C[C@H](C(=O)NCCCCCC[N+](C)(C)C)[C@H](c3cccc(OCCO)c3)N2C1=O`, the z-score was -0.75 (inactive). Take `CCCCN1CC=CC23O[C@@H]4C=CCCOC(=O)C4[C@H]2C(=O)N(CCCO)[C@@H]3C1=O` (some centres undefined): the z-score was 0.46 (inactive). Same read-out and setting: the result for `C=CCC(OC(C)=O)[C@@H]1[C@@H](N(Cc2cc3ccccc3o2)C(=O)c2cccc3ccccc23)c2cc(OCCCO)ccc2N1C(=O)Cc1ccc(OC)cc1` (some centres undefined) reads 0.496 (inactive); that for `C=CCN1C(=O)[C@]2(COC(c3ccc(OCCCO)cc3)=N2)Cc2ccccc21`, -1.3 (inactive); that for `C=C[C@H](C)[C@H](OC(=O)Nc1ccc(OC)cc1)c1ccc(O)c2ccccc12`, 0.544 (inactive).

As for `COc1ccccc1CN1C(=O)c2ccccc2[C@](Cc2ccccc2I)(C(=O)NC2CC2)[C@@H]1c1ccc(CO)cc1`, the z-score was -0.572 (inactive).

With `C=CC[C@@]1(C(N)=O)N=C(c2ccc(OCCCO)cc2)O[C@@H]1c1ccccc1N=[N+]=[N-]`, the z-score was -1.89 (inactive).

For the compound `CCN(CC)c1ccc(N2CC=CC34O[C@@H]5C=CCOC(=O)[C@@H]5[C@H]3C(=O)N(CCCCCO)[C@@H]4C2=O)cc1` (some centres undefined), the z-score is -0.0409 (inactive). On the same count and under the same terms, the result for `COCCOC(=O)N1C(=O)[C@@]2(c3cc(C#CCC(C(=O)OC)C(=O)OC)ccc31)[C@H](c1ccc(OCCO)cc1)N1[C@H](c3ccccc3)[C@H](c3ccccc3)OC(=O)[C@H]1[C@@H]2C(=O)NC[C@H](O)c1ccccc1` reads -0.526 (inactive).

The target in another test is Streptavidin (Streptomyces avidinii) (UniProt P22629). As to the kind of experiment: streptavidin binders on small-molecule microarray, primary screen, artefact control for SMM compound annotation, biophysical, 635/667 nm fluorescence (AID 1147).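 Also: signal reflects streptavidin binding to arrayed compounds as a control protein.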 The note with it: streptavidin binding, higher = more signal.
Chain of Streptavidin (Streptomyces avidinii) (P22629 whole entry, looked up): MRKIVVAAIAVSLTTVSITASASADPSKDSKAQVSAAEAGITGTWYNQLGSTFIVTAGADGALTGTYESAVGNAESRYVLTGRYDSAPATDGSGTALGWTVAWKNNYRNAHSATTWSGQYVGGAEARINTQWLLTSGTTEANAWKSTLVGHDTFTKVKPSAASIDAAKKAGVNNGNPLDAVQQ
Turning to `C=CC[C@]1(C(=O)O)N=C(c2ccc(OCCCO)cc2)O[C@H]1c1ccccc1CN=[N+]=[N-]`, the composite z-score was -0.0336. Same read-out and setting: the result for `C[N+](C)(C)CCCCNC(=O)[C@H]1C[C@H]2C(=O)N3CCC[C@H]3C(=O)N2[C@H]1c1ccc(O)cc1` reads 0.319; that for `[N-]=[N+]=NCc1ccccc1[C@@H]1OC(c2ccc(OCCCO)cc2)=N[C@]1(Cc1ccccc1)C(=O)O`, 0.728.

`CN(C)CCCN1C(=O)[C@@]2(c3ccc([N+](=O)[O-])cc3)CC(=O)N(C3CCCCC3)[C@@H]2c2ccc(CO)cc21` displayed a composite z-score of 0.161.

On to `CCOC1=C2C(c3ccc(C)cc3)N(S(=O)(=O)c3ccc(C)cc3)CC2n2c(=O)n(-c3ccccc3)c(=O)n2C1` (centres undefined), for which the composite z-score turned out to be 1.09. The same measure, in the same setting: the result for `O=C1c2ccccc2[C@](Cc2ccccc2I)(C(=O)O)[C@H](c2ccc(CO)cc2)N1Cc1ccccc1C(F)(F)F` reads 0.477; that for `CCCCCCCCCCC(O)C1C=CC2C(=O)N(c3ccccc3)C(=O)C2N1Nc1ccc([N+](=O)[O-])cc1` (centres undefined), 0.811.

For `CCOC(=O)C1=CC[C@@H](c2cccc(Cl)c2)N(S(=O)(=O)c2ccc(C)cc2)[C@H]1c1ccc(C#N)cc1`, the composite z-score was 1.15.

In turn, `CCCCCCC#C[Si](O[C@H](c1ccccc1)c1cn([C@H](C)c2ccccc2)nn1)(C(C)C)C(C)C` yielded a composite z-score of 0.247. On the same count and under the same terms, the figure for `O=C(NCC(F)(F)F)[C@@H]1c2ccccc2C(=O)N(Cc2ccccc2)[C@H]1c1ccc(CO)cc1` is -0.27; for `O=C1OCC=C[C@H]2OC34C=CCN(c5ccc(Cl)cc5)C(=O)[C@H]3N(CCCO)C(=O)[C@@H]4[C@@H]12` (some centres undefined) it is -1.47; for `CCOC(=O)N1C(c2ccc(OCCCO)cc2)=NC(C(=O)OC)N1C(=O)OCC` (centres undefined) it is 0.829. Still for that read-out and setting: the result for `Cc1ccc(S[C@]2(C(=O)NCC(F)(F)F)CC(=O)N(C3Cc4ccccc4C3)[C@@H]2c2ccc(CO)cc2I)cc1` reads -0.457; that for `[N-]=[N+]=Nc1ccccc1C[C@]1(C(=O)N2CCCCC2)N=C(c2ccc(OCCCO)cc2)O[C@H]1c1ccccc1N=[N+]=[N-]`, 1.04; that for `C=CCNC(=O)[C@H]1[C@@H]2C(=O)O[C@@H](c3ccccc3)[C@@H](c3ccccc3)N2[C@@H](c2ccc(O)cc2)[C@]12C(=O)Nc1ccc(C#Cc3ccc(OC)cc3)cc12`, 0.252. In turn, `[N-]=[N+]=NCc1ccccc1C[C@]1(C(=O)NCc2ccccc2)COC(c2ccc(OCCCO)cc2)=N1` registered a composite z-score of 0.469. The compound `O=C1OCC=C[C@H]2OC34C=CCN(CCN5CCOCC5)C(=O)[C@H]3N(CCCCCCO)C(=O)[C@@H]4[C@@H]12` (some centres undefined) returned a composite z-score of -0.278. Same read-out and setting: the result for `[N-]=[N+]=Nc1ccccc1[C@H]1OC(c2ccc(OCCCO)cc2)=N[C@@]1(CCS(=O)(=O)c1ccccc1)C(=O)N1CCOCC1` reads 0.877; that for `COC(=O)[C@@]1(Cc2ccccc2)[C@H]2c3cc(C(=O)N(C)C)n(Cc4cc(F)c(F)c(F)c4)c3C[C@H]2CN1C(=O)c1ccccc1`, 0.773; that for `O=C1O[C@H](c2ccccc2)[C@H](c2ccccc2)N2[C@H]1[C@@H](C(=O)N1CCCCCCC1)[C@]1(C(=O)Nc3ccc(C#CC4=CCCCC4)cc31)[C@H]2c1ccc(O)cc1`, 4.23.

Take `[N-]=[N+]=NCc1ccccc1C[C@]1(C(N)=O)N=C(c2ccc(OCCCO)cc2)O[C@H]1c1ccccc1N=[N+]=[N-]`: the composite z-score was found to be 0.978. On to `C=CCOC(=O)[C@H]1[C@@H]2C(=O)O[C@@H](c3ccccc3)[C@@H](c3ccccc3)N2[C@@H](c2ccc(OCCOC(=O)[C@H]3C[C@H]4C(=O)N[C@@H](CCCC[N+](C)(C)C)C(=O)N4[C@H]3c3ccc(O)cc3)cc2)[C@]12C(=O)Nc1ccccc12`, for which the composite z-score was -0.22. Still for that read-out and setting: the result for `CC(C)NC(=O)[C@@]1(c2ccc([N+](=O)[O-])cc2)CC(=O)N(C(C)C)[C@@H]1c1ccc(CO)cc1` reads -1.26; that for `COc1ccc([Si](C)(C)[C@@H]2[C@@H](CCn3cc([C@H](O)c4ccccc4)nn3)O[C@]3(C(=O)N(C)c4ccccc43)[C@H]2C)cc1`, -0.0794; that for `COCCOC(=O)N1C(=O)[C@@]2(c3cc(C#CC4=CCCCC4)ccc31)[C@H](C(=O)N1CCN(c3ncccn3)CC1)[C@H]1C(=O)O[C@H](c3ccccc3)[C@H](c3ccccc3)N1[C@@H]2c1ccc(OCCO)cc1`, 0.832. In turn, `C=CCOC(=O)[C@@H]1[C@H]2C(=O)O[C@H](c3ccccc3)[C@H](c3ccccc3)N2[C@H](c2ccc(OCCOC(=O)[C@H]3C[C@H]4C(=O)N[C@@H](CC(C)C)C(=O)N4[C@H]3c3cccc(OCCO)c3)cc2)[C@@]12C(=O)Nc1ccc(I)cc12` gave a composite z-score of 0.332. For `CC(C)N1C(=O)c2ccccc2[C@](C)(C(=O)NCCCN(C)C)[C@@H]1c1ccc(CO)cc1`, the composite z-score was 0.578.

As to `CC(=O)NCCCC[C@@H]1NC(=O)[C@@H]2C[C@H](C(=O)NCCCCCC[N+](C)(C)C)[C@H](c3cccc(OCCO)c3)N2C1=O`, the composite z-score was -0.206.

The compound `CCCCN1CC=CC23O[C@@H]4C=CCCOC(=O)C4[C@H]2C(=O)N(CCCO)[C@@H]3C1=O` (some centres undefined) returned a composite z-score of -0.614.

The compound `C=CCC(OC(C)=O)[C@@H]1[C@@H](N(Cc2cc3ccccc3o2)C(=O)c2cccc3ccccc23)c2cc(OCCCO)ccc2N1C(=O)Cc1ccc(OC)cc1` (some centres undefined) had a composite z-score of -0.0552. In turn, `C=CCN1C(=O)[C@]2(COC(c3ccc(OCCCO)cc3)=N2)Cc2ccccc21` displayed a composite z-score of -0.554. The same measure, in the same setting: the result for `C=C[C@H](C)[C@H](OC(=O)Nc1ccc(OC)cc1)c1ccc(O)c2ccccc12` reads -0.199; that for `COc1ccccc1CN1C(=O)c2ccccc2[C@](Cc2ccccc2I)(C(=O)NC2CC2)[C@@H]1c1ccc(CO)cc1`, 0.662; that for `C=CC[C@@]1(C(N)=O)N=C(c2ccc(OCCCO)cc2)O[C@@H]1c1ccccc1N=[N+]=[N-]`, 0.496. As for `CCN(CC)c1ccc(N2CC=CC34O[C@@H]5C=CCOC(=O)[C@@H]5[C@H]3C(=O)N(CCCCCO)[C@@H]4C2=O)cc1` (some centres undefined), the composite z-score was -0.93. On to `COCCOC(=O)N1C(=O)[C@@]2(c3cc(C#CCC(C(=O)OC)C(=O)OC)ccc31)[C@H](c1ccc(OCCO)cc1)N1[C@H](c3ccccc3)[C@H](c3ccccc3)OC(=O)[C@H]1[C@@H]2C(=O)NC[C@H](O)c1ccccc1`, for which the composite z-score turned out to be 0.521.
